# Screening data deposited in PubChem BioAssay by National Center for Advancing Translational Sciences (NCATS).
# The entries come from a sample that favours hits as a whole.
# VDR inhibitor: vitamin D3 receptor (human) inhibition. P11473. VDR-SRC2-3 peptide fluorescence polarization, 2 h. Potency, µM, hits mostly inhibitors. 400,000 compounds, 0.93% hits. AID 504847
#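 The screen uses fluorescence polarization to detect compounds that interfere with recruitment of the SRC2-3 coactivator peptide to VDR; plates are read after 2 h at room temperature.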
# G9a block: G9a (human) methyltransferase inhibition; G9a H3K9 monomethylation, AlphaScreen, 2 h; Q96KQ7; Potency, µM (titrated, usually from 102 µM), hits mostly inhibitors; AID 504332; 350,000 compounds, 8.8% hits; note: nearly all actives have a fitted effect of over 75% in size
#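 Signal arises when biotinylated H3K9 peptide, once monomethylated, bridges streptavidin donor and antibody-captured acceptor beads. Enzyme at 20 nM was preincubated 15 min with test compounds; peptide 500 nM and SAM 20 uM then reacted for 2 h.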
# Sfp PPTase inh: blocks B. subtilis Sfp PPTase activity | Q9F4F7 | Biochemical Sfp PPTase activity, qHTS | Potency, µM, most hits filed as inhibitors | 310,000 compounds, 3.5% hits;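 note: the enzyme is Sfp with the accession as filed and its product quenches rhodamine fluorescence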
#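 Reaction rates are the 30-min fluorescence difference (ex 525, em 598 nm) in wells containing 15 nM Sfp, 5 uM rhodamine-CoA and 12.5 uM BHQ-2-YbbR at pH 7.6 with 10 mM MgCl2.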
# 12-LOX inh: ALOX12 (human) lipoxygenase inhibition; purified 12hLO, xylenol orange hydroperoxide absorbance; Potency, µM (top dose mostly 108 µM), most hits filed as inhibitors; 580,000 compounds, 1.1% hits; AID 1671190
# Target sequence (P18054 whole entry, looked up): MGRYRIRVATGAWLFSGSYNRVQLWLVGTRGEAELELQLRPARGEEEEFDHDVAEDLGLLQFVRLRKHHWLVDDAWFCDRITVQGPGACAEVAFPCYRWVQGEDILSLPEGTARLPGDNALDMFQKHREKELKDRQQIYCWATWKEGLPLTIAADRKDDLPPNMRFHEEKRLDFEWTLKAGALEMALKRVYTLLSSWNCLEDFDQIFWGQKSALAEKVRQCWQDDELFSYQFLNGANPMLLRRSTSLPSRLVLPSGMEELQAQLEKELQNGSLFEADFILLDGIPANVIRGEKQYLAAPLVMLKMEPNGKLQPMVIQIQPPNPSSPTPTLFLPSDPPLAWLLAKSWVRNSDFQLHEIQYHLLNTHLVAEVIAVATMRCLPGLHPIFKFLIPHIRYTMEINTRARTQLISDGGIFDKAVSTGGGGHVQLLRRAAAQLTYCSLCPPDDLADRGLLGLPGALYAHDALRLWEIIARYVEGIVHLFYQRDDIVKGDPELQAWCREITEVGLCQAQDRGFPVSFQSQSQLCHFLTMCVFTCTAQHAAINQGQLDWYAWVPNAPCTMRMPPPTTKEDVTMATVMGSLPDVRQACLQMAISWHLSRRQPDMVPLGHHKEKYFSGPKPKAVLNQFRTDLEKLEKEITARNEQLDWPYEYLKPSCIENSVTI
#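 Purified human 12hLO at 150 nM in 25 mM Hepes, 0.01% Triton X-100, pH 7.0, preincubated 15 min at room temperature with compound. Reaction started with 40 uM arachidonic acid, 30 min at room temperature. Hydroperoxide measured by Fe-xylenol orange, 573/405 nm absorbance ratio.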
# GRP78 ERSR act: inducers of ER stress response in human glioma cells; U87-MG GRP78 promoter luciferase reporter, 16 h; Potency, µM, usual class: activators; 420,000 compounds, 0.02% hits; AID 602332; note: series mostly up to about 76 µM; nearly all actives have a fitted effect of over 35% in size
#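 Stably transfected U87-MG human glioma cells carrying a GRP78-based luminescent sensor were seeded at 1000 cells/well, pin-dosed with compounds and incubated 16 h. Luciferase reagent was then added, and end-point luminescence was read after 10 min at room temperature.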
# A number is an active result; 0 = inactive; ? = inconclusive; - = no result shown; ! = not confirmed by another sample; [ ] = dose if it differs, or a comment. Calls come from the whole dose curve; as a rule, active = well fitted curve in the direction sought with a large enough effect; inconclusive = small, poorly fitted or top-dose-only effect, or another doubt; inactive = no such curve, though single readings can be large; an effect the other way counts as inactive or inconclusive.
SMILES,VDR inhibitor,G9a block,Sfp PPTase inh,12-LOX inh,GRP78 ERSR act
CC(C)CCn1c(SCC(=O)Nc2ccccc2C(F)(F)F)nc2nccnc2c1=O,0,6.3µM,?,?,0
O=C(COc1ccc(F)cc1)N1CCC(c2nc3ccccc3o2)CC1,-,-,-,0,-
Cc1[nH]n(-c2ccccc2)c(=S)c1C=Nc1ccc([N+](=O)[O-])cc1,40µM,0.89µM,6.3µM,?,0
Cn1cccc1Cc1nnc(SCC(=O)N2CCCCCC2)n1-c1ccc(F)cc1,0,50µM,0,?,0
CCc1nc(NCCO)c(C#N)c2c1CSC(C)(C)C2,0,-,71µM,0,0
Cc1ccc2nc3sc(C(=O)N4CCCc5ccccc54)c(N)c3cc2c1,0,3.2µM,0,0,0
C=CCNC(=S)NS(=O)(=O)c1cccs1,0,18µM,22µM,1.1µM,0
Oc1ccccc1N1CCN(CC(O)COC2CCCc3ccccc32)CC1 (stereo not drawn),0,79µM,0,?,0
CCOC(=O)C1=C(C)NC(SC)=C(C#N)C1CC(C)C (stereo not drawn),0,0[12.7 µM],0,0,0
COc1ccccc1CNC(=O)CS(=O)(=O)c1ccc(C)cc1,0,79µM,0,0,0
CC1(c2ccccc2)N(Cc2ccccc2C#N)C(=O)OC12CCN(C(=O)CCc1cccnc1)CC2 (stereo not drawn),-,-,-,0,-
CCCn1c(-n2nc(CC)cc2CC)nc2c1c(=O)n(CC(N)=O)c(=O)n2C,-,-,-,0,-
O=C(NC(=O)c1ccc(F)cc1F)Nc1ccc(Cl)cc1,0,45µM,0,0,0
COc1ccc(CCNC(=O)CNS(=O)(=O)c2ccc(N(C)C)c([N+](=O)[O-])c2)cc1OC,0,?,0,0,0
CC(C)(C)c1cnc([C@@H]2COCCN2Cc2ccccc2O)[nH]1,-,-,-,0,-
COc1ccc(C(=O)C(OC(=O)CNC(=O)c2ccco2)c2ccccc2)cc1 (stereo not drawn),0,50.1µM,79.4µM,?,0
COc1ccc(CCNC(=O)COC(=O)c2ccccc2NCCO)cc1OC,0,50.1µM,-,0,0
Cc1[nH]c2ccccc2c1/C=N/Nc1nc(Nc2ccccc2)nc(N2CCOCC2)n1,0,-,0,0,0
COc1ccc(-c2nc(SCc3ccccc3)n(C(C)=O)n2)cc1,-,-,-,0,-
COc1cccc(-c2cc(-c3nc(C4CC(=O)N(C5CCCCC5)C4)no3)[nH]n2)c1 (stereo not drawn),-,-,-,0,-
COC(=O)c1ccccc1NC(=O)N1CCN(c2ccc(=O)n(-c3ccc(C)cc3)n2)CC1,-,-,-,0,-
C=CCN(CC=C)C(=O)Nc1cccc(C(=O)NCC)c1,-,-,-,0,-
Cc1oc2cc(OCC(=O)Nc3ccc4c(c3)OCO4)ccc2c(=O)c1-c1ccccc1,-,-,-,0,-
N#Cc1cc2c(nc1N1CCN(C(C(=O)O)c3c[nH]c4ccc(Cl)cc34)CC1)CCCC2 (stereo not drawn),-,-,-,0,-
CSc1cccc(NC(=O)CSc2n[nH]c(-c3ccccc3Cl)n2)c1,-,-,-,0,-
SMILES,VDR inhibitor,G9a block,Sfp PPTase inh,12-LOX inh,GRP78 ERSR act
Cc1c(N2C(=O)/C(=C/c3cccc4ccccc34)SC2=S)c(=O)n(-c2ccccc2)n1C,0,-,-,0,0
C=CCSC1=C(C#N)C(c2cccc(OC)c2)CC(=O)N1 (stereo not drawn),0,45µM,35µM,?,0
Cc1ccc(CNC(=O)CSc2nc3cc([N+](=O)[O-])ccc3o2)cc1,-,-,-,0,-
Cc1ccc2oc(-c3ccc(C)c(NC(=O)COc4ccccc4)c3)nc2c1,-,-,-,0,-
CCOCCCN1CN(Cc2ccco2)CNC1=S,0,16µM,40µM,0,0
Cc1ccc2oc([C@H]3CCN(Cc4c[nH]c5ccccc45)C3)nc2c1,-,-,-,0,-
COc1ccccc1N(C(C)=O)C1=C(Cl)C(=O)c2ccccc2C1=O,-,-,-,14.1µM,0
CNC(=S)Nc1ccc(C(N)=O)cc1,0,-,79.4µM,0,0
FC(F)(F)c1cccc(N2CCN(Cc3cccnc3)CC2)c1,0,14µM,0,0,0
O=C(Nc1ccc(S(=O)(=O)Nc2ccccn2)cc1)c1cccc(Br)c1,0,-,0,0,0
Cc1ccc(-c2cnc(CCC(=O)Nc3c(C)cccc3C(C)C)o2)cc1,-,-,-,0,-
O=C(NCc1ccco1)c1csc(Nc2ccccc2Cl)n1,0,32µM,28µM,?,0
COc1cccc(Nc2ccc(CN3CCC(C)(NC(C)=O)C3)cc2)c1 (stereo not drawn),-,-,-,0,-
O=C(CSc1nnc(CN2CCOCC2)n1-c1ccc(Cl)cc1)N1CCc2ccccc21,79µM,-,-,0,0
CCCS(=O)(=O)N1CCCN(c2ccc(=O)n(-c3ccc(C)c(C)c3)n2)CC1,-,-,-,0,-
COC(=O)c1ccc(OCC(=O)c2ccc3c(c2)OCO3)c(OC)c1,-,-,-,0,-
CN(C)C(=S)Nc1nc2ccccc2s1,?,0[0.501 µM],14µM,?,0
O=C(CSc1nc2ccccc2o1)Nc1cccc(Cl)c1,-,-,-,0,-
COc1cc(NC(=O)Nc2ccc(F)c(-c3nnc(-c4ccccc4)o3)c2)cc(OC)c1OC,-,-,-,0,-
CCOC(=O)c1scc(-c2ccccc2)c1S(=O)(=O)Nc1ccc(N(C)C)cc1,20µM,4.47µM,-,?,0
COCCn1cc(C(=O)NC2CCCc3c2[nH]c2c(Cl)cccc32)c2ccccc2c1=O (stereo not drawn),-,-,-,0,-
COC(=O)CCc1sc(Nc2ccc(OC)cc2)nc1-c1ccc(OC)cc1,0,8.9µM,-,0,0
Cc1ccc(NCc2n[nH]c(=S)n2-c2ccccc2)cc1,0,1.6µM,?,28µM,0
Cc1ccc(/C=C/C(=O)N2CCN(S(=O)(=O)c3cccs3)CC2)o1,0,7.94µM,14.1µM,?,0
O=C(Cn1cnc(S(=O)(=O)N2CCCC2)c1)Nc1cccc(-c2ccno2)c1,-,-,-,0,-
SMILES,VDR inhibitor,G9a block,Sfp PPTase inh,12-LOX inh,GRP78 ERSR act
CCOC(=O)c1cc2c(N)c(C(=O)c3ccc(Br)cc3)sc2[nH]c1=O,0,50µM,28µM,0,0
CN(C(=O)CSc1nc2cc([N+](=O)[O-])ccc2n1-c1ccc(F)cc1)C1CCS(=O)(=O)C1 (stereo not drawn),0,20µM,0,0,0
COCC(C)Nc1nc(C)c(C(C)=O)s1 (stereo not drawn),0,45µM,0,?,0
Cc1ccc2c(c1)COc1c3ccc(C(=O)N4CCOCC4)cc3nn1-2,?,0[12.7 µM],0,0,0
O=C(COc1ccc(Nc2ccccc2)cc1)Nc1ccncc1,0,45µM,-,0,0
S=c1[nH]nc(-c2ccco2)n1/N=C/c1cccc(Cl)c1Cl,0,1.4µM,0,?,0
O=C1C=CC(=O)N1c1ccc(OC(F)F)cc1,16µM,1.4µM,?,0,0
Cc1cc(C)nc(N/N=C2/CCSc3ccc(F)cc32)n1,0,35.5µM,0,0,0
Cc1ccc(NC(=O)CSc2nc3c(c(=O)[nH]2)CCC3)cc1,-,-,-,0,-
O=C(Cn1ncc2ccccc2c1=O)NC1CCCC1,-,-,-,0,-
CCn1nc(C)c(CNC(=O)CCc2nnc(Cc3c[nH]c4ccccc34)o2)c1C,0,0,0,0,0
CC(C)c1nnc2ccc(NCc3ccc(F)cc3)nn12,-,-,-,0,-
O=Cc1ccccc1OCc1ccccc1,-,-,-,0,-
